Measured values as given in PubChem BioAssay (NCI).
The panel holds about 79,000 compounds, 15% with a hit somewhere; the sample as a whole holds those more often. Unmarked numbers belong to inactive results. The source made the active and inactive calls. No stated cut-off is given here; in the data, active means growth inhibition above about 70%; inactive means the rest.

Assay: NCI Yeast Anticancer Drug Screen. Data for the rad50 strain (AID 155);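 further: 0% = growth of vehicle-only cultures of the same strain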
Settings: S. cerevisiae rad50 strain growth inhibition; at 3.7 µM; active compounds read high
Procedure, shortened: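 Readout: growth inhibition relative to vehicle-treated cultures. Compound exposure was carried out in a genetically defined yeast strain deficient in DNA damage repair.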

With S=C(S)NN1CCOCC1 as the compound, how does the growth inhibition read?
Its growth inhibition is 57%.

For COc1cc2c3c(cccc3c1)C(=O)N(CCN(C)C)C2=O, which growth inhibition is on record?
The growth inhibition was 0%.

With COC(=O)C1=C(C)NC(C)=C(C(=O)OCCCN2CCC(c3ccccc3)(c3ccccc3)CC2)C1c1cccc([N+](=O)[O-])c1 (stereo not given) as the compound, how does the growth inhibition read?
The growth inhibition was 48%.

Which growth inhibition does the source give for c1ccc2c(c1)Oc1cccc3cccc-2c13 here?
Its growth inhibition is 8%.

Which growth inhibition does the source give for CN(C)CCOc1ccc2c(c1)C/C(=C/c1ncc([N+](=O)[O-])n1C)C2=O here?
The growth inhibition was 47%.

With Cc1ccc(CCC2=CCCc3c2ccc2ccccc32)cc1 as the compound, how does the growth inhibition read?
The growth inhibition was -2%.

With CNC(=O)OCc1c(COC(=O)NC)c(-c2ccc(Cl)c(Cl)c2)n2c1CCC2 as the compound, how does the growth inhibition read?
The growth inhibition was -51%.

With Clc1ccccc1C1OC1c1ccccc1Cl (stereo not given) as the compound, how does the growth inhibition read?
The growth inhibition was -62%.

For O=[N+]([O-])c1cc(CCl)ccc1CCl, which growth inhibition is on record?
Its growth inhibition is 20%.

With O=C1C=CC(=O)c2c(O)c(Nc3ccc(OC(F)(F)F)cc3)c(Cl)c(O)c21 as the compound, how does the growth inhibition read?
Its growth inhibition is -15%.

For S=c1[nH]nc(Nc2ccc(Cl)cc2)s1, which growth inhibition is on record?
Its growth inhibition is -13%.

With Cn1ccnc1Oc1ccc(Cl)cc1 as the compound, how does the growth inhibition read?
The growth inhibition was -9%.

Which growth inhibition does the source give for BrCc1cccc2ccc3cccc(CBr)c3c12 here?
The growth inhibition was -3%.

With O=C1c2ccccc2-c2nc3ccccc3nc21 as the compound, how does the growth inhibition read?
Its growth inhibition is -15%.

Which growth inhibition does the source give for CCCCCCCCCCCCCCCCCCNC here?
The growth inhibition was 1%.

Which growth inhibition does the source give for Oc1ccc(NCn2c(=S)sc3ccccc32)cc1 here?
Its growth inhibition is 12%.

For O=C1C2CC[C@@H]3C(=O)C(Cl)(Cl)[C@@H]3CCC2C1(Cl)Cl (stereo not given in full), which growth inhibition is on record?
Its growth inhibition is 12%.

For CC[n+]1ccc2c(C)c3[nH]c4ccc(O)cc4c3c(C)c2c1, which growth inhibition is on record?
The growth inhibition was 16%.

For Cc1ccc(-n2cc(-c3ccc(Cl)cc3)c(C#N)c2N)cc1, which growth inhibition is on record?
Its growth inhibition is -3%.

Which growth inhibition does the source give for CC(=O)[O][Bi]([c]1ccccc1)[c]1ccccc1 here?
The growth inhibition was 42%.

For CC1=C(SCCO)C(=O)c2ccccc2C1=O, which growth inhibition is on record?
Its growth inhibition is 0%.

For C/C(=N\O)C1CC2C=C(C#N)C1N(Cc1ccccc1)C2 (stereo not given), which growth inhibition is on record?
Its growth inhibition is -3%.

Which growth inhibition does the source give for CC(Br)C(=O)c1ccc2cc(Br)c3ccccc3c2c1 (stereo not given) here?
The growth inhibition was -2%.

With Nc1nc(-c2cccnc2)cc(-c2cc(-c3cccnc3)nc(N)n2)n1 as the compound, how does the growth inhibition read?
The growth inhibition was 5%.

With CC(C)=CC(=O)O[C@@H]1CC(C)(C)CC2C3=CCC4[C@]56CC[C@](O)(OC5)C(C)(C)C6CC[C@@]4(C)C3(C)CC[C@]21C(=O)O (stereo not given in full) as the compound, how does the growth inhibition read?
Its growth inhibition is 36%.

For CCC(C)COC(=O)c1ccc(N=Cc2ccc(C=Nc3ccc(C(=O)OCC(C)CC)cc3)cc2)cc1 (stereo not given), which growth inhibition is on record?
The growth inhibition was -9%.

With Oc1cccc2c(Cl)ccnc12 as the compound, how does the growth inhibition read?
Its growth inhibition is 100% (active).

Which growth inhibition does the source give for O=C(O)c1cccc(-c2c3ccc(=O)cc-3oc3cc(O)ccc23)c1 here?
Its growth inhibition is 13%.

For CN(CCc1ccccn1)c1ccc2c(c1)Cc1ccccc1-2, which growth inhibition is on record?
Its growth inhibition is 26%.

Which growth inhibition does the source give for Cc1cc(S(=O)(=O)/N=C(/NN)NNc2cccc(C(F)(F)F)n2)c(S)cc1Cl here?
Its growth inhibition is -2%.

For O=C1C2C(C(=O)N1c1ccc(OCc3ccccc3)cc1)C1c3ccccc3C2C2CCCCN21 (stereo not given), which growth inhibition is on record?
Its growth inhibition is 11%.

Which growth inhibition does the source give for Nc1ccccc1CC(O)C(=O)O (stereo not given) here?
The growth inhibition was 13%.

For O=C(O)C1CCCCC1c1c2ccc(=O)c(O)c-2oc2c(O)c(O)ccc12 (stereo not given), which growth inhibition is on record?
Its growth inhibition is -22%.

With Cc1ccc2ccc(O)cc2c1 as the compound, how does the growth inhibition read?
Its growth inhibition is -28%.

For O=C1C(=O)c2ccccc2C=C1[N+](=O)[O-], which growth inhibition is on record?
Its growth inhibition is 9%.

With COC(=O)c1ccc(NCC2=CC(=O)C=CC2=O)cc1O as the compound, how does the growth inhibition read?
The growth inhibition was 32%.

Which growth inhibition does the source give for C(CCSC1=NCCN1)CSC1=NCCN1 (tested in a mixture with another compound) here?
Its growth inhibition is 44%.

With N#Cc1c(N)[nH]c2ccc(Sc3ccccc3)cc12 as the compound, how does the growth inhibition read?
Its growth inhibition is 0%.

For CCNc1nnc(CSc2nc(-c3ccccc3)c(-c3ccccc3)[nH]2)s1, which growth inhibition is on record?
The growth inhibition was -15%.

Which growth inhibition does the source give for CC[C@@]1(O)C(=O)OCc2c1cc1n(c2=O)Cc2cc3c(N)cccc3nc2-1 here?
Its growth inhibition is 87% (active).

Same assay, conditions: S. cerevisiae rad50 strain growth inhibition; at 5.0 µM (retest, dose inferred, filed as 0.5); active compounds read high

Which growth inhibition does the source give for S=C(S)NN1CCOCC1 here?
The growth inhibition was 89% (active).

With COc1cc2c3c(cccc3c1)C(=O)N(CCN(C)C)C2=O as the compound, how does the growth inhibition read?
Its growth inhibition is 23%.

Which growth inhibition does the source give for COC(=O)C1=C(C)NC(C)=C(C(=O)OCCCN2CCC(c3ccccc3)(c3ccccc3)CC2)C1c1cccc([N+](=O)[O-])c1 (stereo not given) here?
Its growth inhibition is 37%.

With c1ccc2c(c1)Oc1cccc3cccc-2c13 as the compound, how does the growth inhibition read?
Its growth inhibition is 95% (active).

For CN(C)CCOc1ccc2c(c1)C/C(=C/c1ncc([N+](=O)[O-])n1C)C2=O, which growth inhibition is on record?
The growth inhibition was 33%.

Which growth inhibition does the source give for Cc1ccc(CCC2=CCCc3c2ccc2ccccc32)cc1 here?
The growth inhibition was -7%.

Which growth inhibition does the source give for CNC(=O)OCc1c(COC(=O)NC)c(-c2ccc(Cl)c(Cl)c2)n2c1CCC2 here?
The growth inhibition was 17%.

With Clc1ccccc1C1OC1c1ccccc1Cl (stereo not given) as the compound, how does the growth inhibition read?
The growth inhibition was 57%.

For O=[N+]([O-])c1cc(CCl)ccc1CCl, which growth inhibition is on record?
The growth inhibition was -3%.

With O=C1C=CC(=O)c2c(O)c(Nc3ccc(OC(F)(F)F)cc3)c(Cl)c(O)c21 as the compound, how does the growth inhibition read?
The growth inhibition was 4%.

Which growth inhibition does the source give for S=c1[nH]nc(Nc2ccc(Cl)cc2)s1 here?
Its growth inhibition is -150%.

With Cn1ccnc1Oc1ccc(Cl)cc1 as the compound, how does the growth inhibition read?
Its growth inhibition is -121%.

For BrCc1cccc2ccc3cccc(CBr)c3c12, which growth inhibition is on record?
Its growth inhibition is -1%.

With O=C1c2ccccc2-c2nc3ccccc3nc21 as the compound, how does the growth inhibition read?
The growth inhibition was 80% (active).

With CCCCCCCCCCCCCCCCCCNC as the compound, how does the growth inhibition read?
Its growth inhibition is 34%.

With Oc1ccc(NCn2c(=S)sc3ccccc32)cc1 as the compound, how does the growth inhibition read?
The growth inhibition was 62%.

For O=C1C2CC[C@@H]3C(=O)C(Cl)(Cl)[C@@H]3CCC2C1(Cl)Cl (stereo not given in full), which growth inhibition is on record?
The growth inhibition was 19%.

With CC[n+]1ccc2c(C)c3[nH]c4ccc(O)cc4c3c(C)c2c1 as the compound, how does the growth inhibition read?
The growth inhibition was 58%.

Which growth inhibition does the source give for Cc1ccc(-n2cc(-c3ccc(Cl)cc3)c(C#N)c2N)cc1 here?
The growth inhibition was 13%.

With CC(=O)[O][Bi]([c]1ccccc1)[c]1ccccc1 as the compound, how does the growth inhibition read?
The growth inhibition was 27%.

For CC1=C(SCCO)C(=O)c2ccccc2C1=O, which growth inhibition is on record?
Its growth inhibition is 1%.

With C/C(=N\O)C1CC2C=C(C#N)C1N(Cc1ccccc1)C2 (stereo not given) as the compound, how does the growth inhibition read?
Its growth inhibition is -6%.

For CC(Br)C(=O)c1ccc2cc(Br)c3ccccc3c2c1 (stereo not given), which growth inhibition is on record?
The growth inhibition was -3%.

Which growth inhibition does the source give for Nc1nc(-c2cccnc2)cc(-c2cc(-c3cccnc3)nc(N)n2)n1 here?
Its growth inhibition is 1%.

Which growth inhibition does the source give for CC(C)=CC(=O)O[C@@H]1CC(C)(C)CC2C3=CCC4[C@]56CC[C@](O)(OC5)C(C)(C)C6CC[C@@]4(C)C3(C)CC[C@]21C(=O)O (stereo not given in full) here?
The growth inhibition was 10%.

For CCC(C)COC(=O)c1ccc(N=Cc2ccc(C=Nc3ccc(C(=O)OCC(C)CC)cc3)cc2)cc1 (stereo not given), which growth inhibition is on record?
The growth inhibition was 96% (active).

For Oc1cccc2c(Cl)ccnc12, which growth inhibition is on record?
Its growth inhibition is 99% (active).

With O=C(O)c1cccc(-c2c3ccc(=O)cc-3oc3cc(O)ccc23)c1 as the compound, how does the growth inhibition read?
Its growth inhibition is 90% (active).

For CN(CCc1ccccn1)c1ccc2c(c1)Cc1ccccc1-2, which growth inhibition is on record?
The growth inhibition was 20%.

For Cc1cc(S(=O)(=O)/N=C(/NN)NNc2cccc(C(F)(F)F)n2)c(S)cc1Cl, which growth inhibition is on record?
Its growth inhibition is 1%.

Which growth inhibition does the source give for O=C1C2C(C(=O)N1c1ccc(OCc3ccccc3)cc1)C1c3ccccc3C2C2CCCCN21 (stereo not given) here?
The growth inhibition was 3%.

With Nc1ccccc1CC(O)C(=O)O (stereo not given) as the compound, how does the growth inhibition read?
The growth inhibition was -15%.

For O=C(O)C1CCCCC1c1c2ccc(=O)c(O)c-2oc2c(O)c(O)ccc12 (stereo not given), which growth inhibition is on record?
The growth inhibition was 9%.

Which growth inhibition does the source give for Cc1ccc2ccc(O)cc2c1 here?
The growth inhibition was -9%.

For O=C1C(=O)c2ccccc2C=C1[N+](=O)[O-], which growth inhibition is on record?
Its growth inhibition is -12%.

Which growth inhibition does the source give for COC(=O)c1ccc(NCC2=CC(=O)C=CC2=O)cc1O here?
Its growth inhibition is 12%.

Which growth inhibition does the source give for C(CCSC1=NCCN1)CSC1=NCCN1 (tested in a mixture with another compound) here?
The growth inhibition was 59%.

For N#Cc1c(N)[nH]c2ccc(Sc3ccccc3)cc12, which growth inhibition is on record?
Its growth inhibition is -3%.

For CCNc1nnc(CSc2nc(-c3ccccc3)c(-c3ccccc3)[nH]2)s1, which growth inhibition is on record?
Its growth inhibition is 7%.

For CC[C@@]1(O)C(=O)OCc2c1cc1n(c2=O)Cc2cc3c(N)cccc3nc2-1, which growth inhibition is on record?
Its growth inhibition is 81% (active).
